KinaseGlo FLuc – blocks Kinase-Glo luciferase, a counter-screen artifact. 0.28% of 200,000 active. Kinase-Glo luciferase, ATP luminescence, 8 min. Q27757. Potency, µM (titrated, usually from 38.3 µM), actives largely listed as inhibitors; note: nearly all actives have a fitted effect of over 60% in size
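Substrate mix (final 50 mM imidazole pH 7.2, 50 mM KCl, 7 mM MgCl2, 10 uM ATP, 0.01% Tween 20, 0.05% BSA) plus pin-tool compound, then Kinase-Glo detection mix; 8 min ambient, luminescence read.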
Gal4-VP16 FLuc – inhibits Gal4-VP16 luciferase reporter, ROR gamma counter-screen; Drosophila S2 Gal4-VP16 UAS-luciferase, luminescence, 20 h; 3.5% of 310,000 active; Potency, µM (series often up to 53.6 µM), most hits filed as inhibitors; AID 2546;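 note: Gal4-VP16 expression switched on by copper sulfate through the metallothionein promoter; nearly all actives have a fitted effect of over 50% in size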
RORgamma inh – blocks mouse ROR gamma transcriptional activity; P51450; Drosophila S2 Gal4-RORgamma UAS-luciferase reporter, 20 h; Potency, µM (doses to about 53.6 µM), actives largely listed as inhibitors; 5.4% of 310,000 active; note: nearly all actives have a fitted effect of over 60% in size
Target sequence (P51450 whole entry, looked up, the tested form may be a part): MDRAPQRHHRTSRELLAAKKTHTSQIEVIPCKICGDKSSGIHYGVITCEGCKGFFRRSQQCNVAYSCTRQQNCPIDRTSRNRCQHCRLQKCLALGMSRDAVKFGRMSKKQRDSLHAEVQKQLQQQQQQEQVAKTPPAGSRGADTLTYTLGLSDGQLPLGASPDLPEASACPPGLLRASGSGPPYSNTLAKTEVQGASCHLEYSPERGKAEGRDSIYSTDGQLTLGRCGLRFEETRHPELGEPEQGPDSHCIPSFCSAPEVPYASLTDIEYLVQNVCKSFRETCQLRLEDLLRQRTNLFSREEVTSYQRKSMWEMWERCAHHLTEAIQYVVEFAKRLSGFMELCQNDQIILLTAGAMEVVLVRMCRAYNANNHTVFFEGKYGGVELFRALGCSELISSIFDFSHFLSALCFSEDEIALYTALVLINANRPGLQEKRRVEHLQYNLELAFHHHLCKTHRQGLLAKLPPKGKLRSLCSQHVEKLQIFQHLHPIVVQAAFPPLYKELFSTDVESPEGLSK
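In this cell-based reporter format, copper sulfate (700 uM final) drives Gal4–ROR gamma fusion expression from a metallothionein promoter in Drosophila Schneider cells; compounds preincubated 1 hr, reporter read after 20 hr at ambient temperature.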
Of the large screens only hits and unclear results are named; the others gave an inactive call. This is a sample that favours compounds with a hit; in the whole collection about 6.4% have one here. Calls come from the whole dose curve; as a rule, active = well fitted curve in the direction sought with a large enough effect; inconclusive = small, poorly fitted or top-dose-only effect, or another doubt; inactive = no such curve, though single readings can be large; an effect the other way counts as inactive or inconclusive.

COc1ccc2cc(C(C)C(=O)N3CCC(C)CC3)ccc2c1 (stereo unspecified)	none (no result: KinaseGlo FLuc)
C/C(=N\NC(=S)NC1CCCCC1)c1cccs1	Gal4-VP16 FLuc 0.794µM, RORgamma inh inconclusive
CCc1nc(CNC(=O)C2CCC(=O)N(Cc3cccc(OC)c3)C2)no1 (stereo unspecified)	none (no result: KinaseGlo FLuc)
N#C/C(=N\Nc1ccc([N+](=O)[O-])cc1)C(N)=S	Gal4-VP16 FLuc 13µM, RORgamma inh inconclusive (no result: KinaseGlo FLuc)
Cc1cc(/C=N/n2cnnc2)c(C)n1-c1ccc(OCc2ccc(Cl)cc2)cc1	Gal4-VP16 FLuc inconclusive, RORgamma inh 2.8µM
COc1ccc(NC2CC(=O)N(c3cc([N+](=O)[O-])ccc3C)C2=O)cc1 (stereo unspecified)	none
COc1ccc(CCN=C(N)NS(=O)(=O)c2ccc(C)c(C)c2)cc1	none
O=C(CCN1CCC(c2ccccc2)C1)c1cccs1 (stereo unspecified)	Gal4-VP16 FLuc inconclusive, RORgamma inh inconclusive
CC(C)=CCn1cnc2c1C(NOCc1ccccc1)=NCN2	none
CNC(=O)c1[nH]cnc1C(=O)NCC(=O)OCc1ccccc1	none (no result: KinaseGlo FLuc)
C/C(Cn1cnc([N+](=O)[O-])n1)=N\NC(=O)c1ccc(O)cc1O	Gal4-VP16 FLuc inconclusive, RORgamma inh 0.2µM
O=C(CC(c1ccccc1)c1cc(Cl)ccc1O)NCCCN1CCOCC1 (stereo unspecified)	none (no result: KinaseGlo FLuc)
O=C(COc1ccccc1Cl)NCCCNC(=O)c1cccnc1	none (no result: KinaseGlo FLuc)
COc1cccc(C(C(=O)NC2CCCC2)N(C(=O)c2ccco2)c2ccc(NC(C)=O)cc2)c1OC (stereo unspecified)	none (no result: KinaseGlo FLuc)
CC1=CN2C(=N)/C(=C/c3ccc([N+](=O)[O-])o3)C(=O)N=C2S1	Gal4-VP16 FLuc 5.01µM, RORgamma inh 11.2µM
COc1ccccc1C(=O)N/C(=C\c1ccccc1)C(=O)NCc1ccco1	none (no result: KinaseGlo FLuc)
COc1ccc(C2CC(c3ccccc3)=NN2c2ccc(/C=N/NC(=O)c3ccncc3)cc2)cc1 (stereo unspecified)	Gal4-VP16 FLuc 7.08µM, RORgamma inh 3.16µM
Cc1nn(CCc2n[nH]c(=S)n2C)c(C)c1Br	none
O=C(c1ccc(-c2ccccc2)cc1)N1CCN(c2ccccc2F)CC1	none (no result: KinaseGlo FLuc)
O=C(COC(=O)c1cccc(S(=O)(=O)N2CCOCC2)c1)NCCc1ccccc1	none (no result: KinaseGlo FLuc)
Nc1nc(-c2nn(Cc3ccccc3F)c3ncccc23)ncc1C1CC1	Gal4-VP16 FLuc 13µM, RORgamma inh 1.8µM (no result: KinaseGlo FLuc)
O=C(Oc1cc(Cl)ccc1Cl)c1ccc(N2CCOCC2)c([N+](=O)[O-])c1	Gal4-VP16 FLuc inconclusive
O=C(c1cccc(N2C(=O)C3C4C=CC(C4)C3C2=O)c1)N1CCN(c2ccccc2)CC1 (stereo unspecified)	none
CC(=O)OCON[N+]([O-])=NC1CCCCC1	none (no result: KinaseGlo FLuc)
C/C(=C/C(=O)Nc1cccc(F)c1)N1CCCC1	none
NNC(=O)c1cc2cc3ccccc3nc2s1	RORgamma inh 13µM
CN(Cc1cccc(F)c1)C(=O)CNS(=O)(=O)c1ccc2ccccc2c1	none (no result: KinaseGlo FLuc)
CCOCCCNC(=S)NCCCNc1nc2c(C)c(C)ccc2cc1C#N	Gal4-VP16 FLuc inconclusive, RORgamma inh 11µM
CCOc1ccccc1C(=O)Nc1cc(C)ccc1NC(=O)c1ccco1	none (no result: KinaseGlo FLuc)
O=C1NC(=S)N/C1=C/c1cccc([N+](=O)[O-])c1	none
Cc1ccc(S(=O)(=O)NCc2cccnc2)cc1	none (no result: KinaseGlo FLuc)
COc1ccc(-c2n[nH]c(=S)n2Cc2ccccc2)cc1	Gal4-VP16 FLuc 7.1µM, RORgamma inh 7.9µM (no result: KinaseGlo FLuc)
O=C1NC(=S)N/C1=C\c1cccnc1	Gal4-VP16 FLuc inconclusive, RORgamma inh 2µM (no result: KinaseGlo FLuc)
O=C(N/N=C/c1cc(Br)cs1)c1ccccc1[N+](=O)[O-]	Gal4-VP16 FLuc 7.94µM, RORgamma inh 5.62µM
CN(CC1CCCO1)S(=O)(=O)c1ccc(C(=O)Nc2ccc(S(N)(=O)=O)cc2)cc1 (stereo unspecified)	none (no result: KinaseGlo FLuc)
COc1ccccc1N1CCN(C(=O)c2cc3c(=O)n4cccc(C)c4nc3s2)CC1	none (no result: KinaseGlo FLuc)
O=C1/C(=C/c2cccnc2)CCC/C1=C\c1cccnc1	Gal4-VP16 FLuc 2.5µM, RORgamma inh 1.3µM
O=C(NC(=S)Nc1ccccc1Cl)c1cncc(Br)c1	Gal4-VP16 FLuc 4.47µM, RORgamma inh 2.51µM (no result: KinaseGlo FLuc)
NCCCC[C@@H](N)C(=O)O	none (no result: KinaseGlo FLuc)
CCN1C(=O)[C@@H]2[C@H]3C(=CC[C@@H]2C1=O)C1(OCCCO1)[C@H]1O[C@@H]1[C@H]3O	none (no result: KinaseGlo FLuc)
Cc1cccc2c1Oc1ccccc1[C@@H]2NC(=O)c1ccc([N+](=O)[O-])cc1	none (no result: Gal4-VP16 FLuc, RORgamma inh)
